Among the data in ChEMBL document CHEMBL1961873, “Compounds: GSK PKIS; Assays: Nanosyn kinase panel” (2012) are inhibition values, retold here.

Each structure is given as a SMILES string.

For test [1], the target named is T1, Serine/threonine-protein kinase D2 (Homo sapiens) (UniProt Q9BZL6).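 Further: mean value of PRKD2 inhibition, from the GSK PKIS screening panel.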
T1 sequence (whole entry): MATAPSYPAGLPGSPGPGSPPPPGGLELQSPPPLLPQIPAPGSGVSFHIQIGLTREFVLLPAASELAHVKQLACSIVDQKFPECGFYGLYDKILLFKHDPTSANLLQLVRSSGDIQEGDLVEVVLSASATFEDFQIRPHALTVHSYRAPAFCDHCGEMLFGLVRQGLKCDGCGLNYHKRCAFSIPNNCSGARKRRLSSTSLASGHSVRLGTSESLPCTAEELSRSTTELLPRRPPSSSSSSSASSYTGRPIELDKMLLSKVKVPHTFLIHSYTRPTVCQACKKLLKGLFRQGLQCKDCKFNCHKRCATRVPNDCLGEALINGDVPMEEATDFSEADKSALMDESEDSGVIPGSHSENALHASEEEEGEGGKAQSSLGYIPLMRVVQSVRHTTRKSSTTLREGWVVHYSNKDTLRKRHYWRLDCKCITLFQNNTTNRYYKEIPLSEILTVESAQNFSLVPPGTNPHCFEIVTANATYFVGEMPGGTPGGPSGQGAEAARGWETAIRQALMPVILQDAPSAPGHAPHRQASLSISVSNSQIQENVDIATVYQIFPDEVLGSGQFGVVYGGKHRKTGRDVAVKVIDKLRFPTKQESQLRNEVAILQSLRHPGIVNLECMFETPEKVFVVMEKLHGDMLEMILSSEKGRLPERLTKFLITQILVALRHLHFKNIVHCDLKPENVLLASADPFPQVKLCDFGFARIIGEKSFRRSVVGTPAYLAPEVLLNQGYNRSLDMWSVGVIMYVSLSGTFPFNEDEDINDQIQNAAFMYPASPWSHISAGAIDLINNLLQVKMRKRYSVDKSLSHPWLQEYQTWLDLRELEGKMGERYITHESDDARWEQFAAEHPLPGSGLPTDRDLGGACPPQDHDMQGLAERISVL
Conditions: at 1 µM.

In test [2] the target is T2, Serine/threonine-protein kinase D3 (Homo sapiens) (UniProt O94806).
T2 sequence (whole entry): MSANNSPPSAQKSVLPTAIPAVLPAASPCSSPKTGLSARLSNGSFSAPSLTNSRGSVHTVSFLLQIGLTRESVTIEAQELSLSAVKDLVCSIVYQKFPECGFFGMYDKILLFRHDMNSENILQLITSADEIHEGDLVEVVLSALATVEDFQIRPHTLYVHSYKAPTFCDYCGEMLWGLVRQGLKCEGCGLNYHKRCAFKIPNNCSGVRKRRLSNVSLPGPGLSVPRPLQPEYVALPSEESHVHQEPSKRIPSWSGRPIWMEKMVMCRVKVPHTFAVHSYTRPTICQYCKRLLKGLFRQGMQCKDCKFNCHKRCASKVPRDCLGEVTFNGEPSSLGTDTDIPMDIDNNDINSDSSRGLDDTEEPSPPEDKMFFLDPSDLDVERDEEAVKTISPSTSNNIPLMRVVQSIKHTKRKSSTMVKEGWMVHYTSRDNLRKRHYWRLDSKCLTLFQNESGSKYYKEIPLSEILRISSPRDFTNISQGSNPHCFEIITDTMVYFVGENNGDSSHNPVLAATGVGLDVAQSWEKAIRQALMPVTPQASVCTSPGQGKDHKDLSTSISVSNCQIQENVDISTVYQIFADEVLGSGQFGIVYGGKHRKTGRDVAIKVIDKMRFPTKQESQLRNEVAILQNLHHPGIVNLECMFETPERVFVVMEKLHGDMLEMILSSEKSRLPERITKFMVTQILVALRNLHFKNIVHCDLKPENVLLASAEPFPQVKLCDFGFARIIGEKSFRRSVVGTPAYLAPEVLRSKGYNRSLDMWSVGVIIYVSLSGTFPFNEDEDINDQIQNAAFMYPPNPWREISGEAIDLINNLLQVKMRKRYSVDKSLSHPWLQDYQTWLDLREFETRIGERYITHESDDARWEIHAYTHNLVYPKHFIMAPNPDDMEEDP
The note with it: at 0.1 µM.

The target in test [3] is T2, Serine/threonine-protein kinase D3 (Homo sapiens). Conditions: at 1 µM.
Test [4] addresses T3, cGMP-dependent protein kinase 1 (Homo sapiens) (UniProt Q13976).
T3 sequence (whole entry): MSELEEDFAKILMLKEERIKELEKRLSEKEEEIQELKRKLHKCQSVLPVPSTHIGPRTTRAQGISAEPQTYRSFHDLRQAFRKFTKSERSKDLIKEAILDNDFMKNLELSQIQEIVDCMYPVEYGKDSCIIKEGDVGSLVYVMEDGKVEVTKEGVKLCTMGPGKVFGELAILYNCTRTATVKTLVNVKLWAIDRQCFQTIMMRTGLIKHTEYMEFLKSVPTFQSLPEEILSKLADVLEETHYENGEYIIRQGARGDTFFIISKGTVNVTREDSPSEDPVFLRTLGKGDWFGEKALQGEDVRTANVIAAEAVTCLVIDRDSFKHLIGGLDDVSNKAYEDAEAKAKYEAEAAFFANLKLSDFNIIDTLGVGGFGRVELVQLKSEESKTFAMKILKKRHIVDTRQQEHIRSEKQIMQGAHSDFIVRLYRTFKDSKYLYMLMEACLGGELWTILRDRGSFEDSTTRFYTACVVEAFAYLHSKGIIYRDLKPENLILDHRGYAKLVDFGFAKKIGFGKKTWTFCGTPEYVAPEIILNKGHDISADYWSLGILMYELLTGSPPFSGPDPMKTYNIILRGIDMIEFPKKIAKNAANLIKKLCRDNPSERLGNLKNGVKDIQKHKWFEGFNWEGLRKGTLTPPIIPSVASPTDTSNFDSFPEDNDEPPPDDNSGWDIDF
The note with it: at 0.1 µM.

Test [5] has as its target T3, cGMP-dependent protein kinase 1 (Homo sapiens). The note with it: at 1 µM.
In test [6] the target is T4, cGMP-dependent protein kinase 2 (Homo sapiens) (UniProt Q13237).
T4 sequence (whole entry): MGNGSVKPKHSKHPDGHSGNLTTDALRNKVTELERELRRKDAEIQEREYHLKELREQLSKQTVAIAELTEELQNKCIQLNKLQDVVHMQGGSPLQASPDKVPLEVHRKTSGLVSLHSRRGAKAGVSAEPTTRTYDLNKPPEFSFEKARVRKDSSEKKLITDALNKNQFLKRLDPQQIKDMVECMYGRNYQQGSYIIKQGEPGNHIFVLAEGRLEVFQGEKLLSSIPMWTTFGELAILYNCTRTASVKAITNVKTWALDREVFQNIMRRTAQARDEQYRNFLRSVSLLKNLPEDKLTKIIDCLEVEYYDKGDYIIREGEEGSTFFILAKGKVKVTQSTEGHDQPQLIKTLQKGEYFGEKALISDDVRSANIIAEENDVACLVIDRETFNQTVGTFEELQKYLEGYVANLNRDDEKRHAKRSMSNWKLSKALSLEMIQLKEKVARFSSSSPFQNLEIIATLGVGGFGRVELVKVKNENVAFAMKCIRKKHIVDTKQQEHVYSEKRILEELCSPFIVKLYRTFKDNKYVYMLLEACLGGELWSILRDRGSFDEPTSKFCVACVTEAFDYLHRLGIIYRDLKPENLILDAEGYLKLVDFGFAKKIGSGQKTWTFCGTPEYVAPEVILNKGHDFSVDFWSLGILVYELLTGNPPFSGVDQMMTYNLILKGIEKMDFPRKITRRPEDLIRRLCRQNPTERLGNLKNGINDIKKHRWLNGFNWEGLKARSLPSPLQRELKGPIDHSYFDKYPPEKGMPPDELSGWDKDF
The note with it: at 0.1 µM.

In test [7] the target is T4, cGMP-dependent protein kinase 2 (Homo sapiens). Conditions: at 1 µM.
The target of test [8] is T5, cAMP-dependent protein kinase catalytic subunit PRKX (Homo sapiens) (UniProt P51817).
T5 sequence (whole entry): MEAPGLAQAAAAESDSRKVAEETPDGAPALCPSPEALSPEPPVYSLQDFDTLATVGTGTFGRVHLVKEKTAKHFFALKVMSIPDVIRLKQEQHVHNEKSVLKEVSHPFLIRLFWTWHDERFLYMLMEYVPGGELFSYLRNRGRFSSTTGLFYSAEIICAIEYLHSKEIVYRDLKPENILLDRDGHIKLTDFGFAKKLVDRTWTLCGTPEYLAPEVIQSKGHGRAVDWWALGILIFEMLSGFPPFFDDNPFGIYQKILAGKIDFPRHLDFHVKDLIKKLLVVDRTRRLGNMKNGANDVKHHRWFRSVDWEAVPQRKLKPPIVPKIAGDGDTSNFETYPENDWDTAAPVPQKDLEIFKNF
Conditions: at 0.1 µM.

The target of test [9] is T5, cAMP-dependent protein kinase catalytic subunit PRKX (Homo sapiens). The note with it: at 1 µM.
The target in test [10] is Rho-associated protein kinase 1 (Homo sapiens) (UniProt Q13464). The note with it: at 0.1 µM.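 Further: values are mean percent inhibition of ROCK1.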
Rho-associated protein kinase 1 (Homo sapiens), sequence (Q13464 2-1354 limits assumed): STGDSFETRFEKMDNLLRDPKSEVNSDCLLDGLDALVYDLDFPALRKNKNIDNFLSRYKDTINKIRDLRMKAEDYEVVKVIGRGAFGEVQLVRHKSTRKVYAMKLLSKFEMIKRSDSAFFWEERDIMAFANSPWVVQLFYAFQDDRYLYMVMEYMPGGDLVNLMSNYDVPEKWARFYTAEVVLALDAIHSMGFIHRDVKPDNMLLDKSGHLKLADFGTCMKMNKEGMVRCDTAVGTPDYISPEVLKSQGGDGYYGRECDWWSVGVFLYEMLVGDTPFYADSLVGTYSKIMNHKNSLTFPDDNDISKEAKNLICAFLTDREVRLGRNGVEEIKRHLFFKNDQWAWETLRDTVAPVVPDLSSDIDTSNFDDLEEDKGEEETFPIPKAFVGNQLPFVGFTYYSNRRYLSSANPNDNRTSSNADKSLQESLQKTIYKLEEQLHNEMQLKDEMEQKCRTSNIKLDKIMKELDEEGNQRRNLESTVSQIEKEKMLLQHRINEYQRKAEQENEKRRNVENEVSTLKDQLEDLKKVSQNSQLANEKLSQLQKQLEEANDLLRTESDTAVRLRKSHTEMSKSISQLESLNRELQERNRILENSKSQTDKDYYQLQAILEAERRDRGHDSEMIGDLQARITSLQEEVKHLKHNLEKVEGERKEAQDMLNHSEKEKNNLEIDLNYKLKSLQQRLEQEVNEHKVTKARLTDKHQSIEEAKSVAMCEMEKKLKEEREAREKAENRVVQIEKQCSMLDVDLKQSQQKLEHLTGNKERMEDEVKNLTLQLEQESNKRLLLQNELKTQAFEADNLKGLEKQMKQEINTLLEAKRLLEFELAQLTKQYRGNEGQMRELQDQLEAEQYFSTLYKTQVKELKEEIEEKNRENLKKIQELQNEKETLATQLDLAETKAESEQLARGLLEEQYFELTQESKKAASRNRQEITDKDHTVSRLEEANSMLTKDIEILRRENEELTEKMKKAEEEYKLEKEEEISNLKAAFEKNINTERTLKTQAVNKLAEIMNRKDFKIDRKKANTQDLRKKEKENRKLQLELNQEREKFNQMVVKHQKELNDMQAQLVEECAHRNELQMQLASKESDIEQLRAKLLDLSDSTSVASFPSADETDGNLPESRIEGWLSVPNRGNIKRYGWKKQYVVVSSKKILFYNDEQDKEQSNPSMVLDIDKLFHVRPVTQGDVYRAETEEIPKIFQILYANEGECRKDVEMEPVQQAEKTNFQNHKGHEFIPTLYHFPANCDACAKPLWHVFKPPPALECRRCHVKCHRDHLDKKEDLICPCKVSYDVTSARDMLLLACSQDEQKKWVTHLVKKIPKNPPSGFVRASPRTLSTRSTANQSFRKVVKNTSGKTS

One may read the inhibition as the change of the read-out against control, counted positive when it falls. For `Cc1ccc2c(c1)/C(=N/Nc1ccc(S(N)(=O)=O)cc1)C(=O)N2`, the inhibition in test [1] came out at 1.97%; in test [2], 0.87%; in test [3] it was 1.79%; in test [4], 0.26%; in test [5], 0.41%; in [6] it was 0.36%. The inhibition was 3.82% in test [7], -1.58% in [8], -2.35% in test [9] and 0.97% in [10].

Take `Cc1ccc2c(-c3ccnc(Nc4cccc(C(F)(F)F)c4)n3)c(-c3ccccc3)nn2n1`: the inhibition in [1] is 56.8%; in test [2] it was 11.6%; in [3], 51.5%; in test [4] it was 3.11%; in test [5] it was 5.07%; in test [6], 3.26%. The inhibition in [7] was found to be 4.35%; in [8], 2.65%; in [9], 2.54%; in test [10] it was 3.08%.

Take `COc1ccc2ncnc(Nc3ccc(OCc4ccccc4)cc3)c2c1`: the inhibition in [1] came to 2.88%; in test [2], 0.89%; in test [3], 2.6%; in [4] it was 0.77%; in test [5], 1.95%; in test [6], 0.94%. In addition, the inhibition in test [7] was 2.5%; in test [8] it was 1.23%; in test [9] it was 1.9%; in test [10] it was -0.05%.

Consider `CCCN1CCCC(c2ccc(Nc3nc(Nc4cc(F)ccc4C(N)=O)c4cc[nH]c4n3)c(OC)c2)C1` (stereo not given), for which the inhibition worked out at 81.1% in test [1]; 19.6% in test [2]; 72.7% in [3]; 7.1% in test [4]; 32.9% in test [5]; 4.78% in test [6]. Also, the inhibition is 26.3% in test [7], 0.44% in test [8], 0.52% in [9] and 22.5% in test [10].

With `COc1cc2ncnc(Nc3ccc(C)c(O)c3)c2cc1OC`, the inhibition in test [1] turned out to be 10.5%; in test [2], 5.98%; in test [3], 8.58%; in test [4], 3.2%; in test [5] it was 3.61%; in [6], 2.18%. Also, the inhibition in test [7] was determined as 3.65%; in [8], 2.05%; in [9] it was 2.06%; in test [10], 0.48%.

Consider `OCc1ccc(-c2nc(-c3ccccn3)c(-c3ccc4c(c3)OCO4)[nH]2)cc1`, for which the inhibition was determined as 9.51% in test [1]; 5.74% in test [2]; 8.28% in [3]; 1.9% in test [4]; 2.98% in test [5]; 2.69% in test [6]. Besides, the inhibition came to 3.26% in test [7], 1.55% in test [8], 0.61% in test [9] and 1.43% in test [10].

Consider `C[C@@H](Oc1cc(-n2cnc3ccc(OCC4CCN(C)CC4)cc32)sc1C(N)=O)c1ccccc1C(F)(F)F`, for which the inhibition in test [1] is 22.1%; in test [2], -0.13%; in test [3], 16.9%; in test [4] it was -2.23%; in [5], 0.25%; in test [6], -1.61%. The inhibition is 0.31% in [7], -0.03% in test [8], -1.15% in test [9] and 0.29% in test [10].

As for `Nc1nccc(-c2c(-c3ccc(F)cc3)ncn2CCCN2CCOCC2)n1`, the inhibition came to 4.5% in test [1]; 4.8% in test [2]; 4.86% in test [3]; 4.04% in [4]; 4.99% in [5]; 2.72% in test [6]. Also, the inhibition in test [7] worked out at 3.95%; in test [8] it was 2.51%; in [9], 5.13%; in test [10], 2.49%.

Regarding `COc1cccc(-n2ncc3c(N/N=C/c4ccc(S(C)(=O)=O)cc4)ncnc32)c1`, the inhibition in test [1] is -2.8%; in test [2], -6.98%; in test [3] it was -2.38%; in [4] it was 1.11%; in test [5], 1.69%; in test [6], 1.59%. The inhibition in test [7] is 1.79%; in [8], 1.68%; in test [9], 1.61%; in [10], 0.21%.
